Results from PubChem BioAssay AID1159580 (chemical genetic matrix, 2015).
About 2,000 (36%) of roughly 5,500 compounds were called active. Not shown: some 18% with an inconclusive outcome. No stated cut-off is given here; in the data, active means normalized growth mostly below about 0.91 (no sharp cut-off); inconclusive means no clear call, values can overlap the other calls; inactive means mostly above about 0.92. Some of the results follow.

Experiment: chemical genetic growth profiling, strain panel (AID 1159580);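 further: tested at 20 µM; growth read once vehicle control cultures reached saturation at 30 °C; 1 = growth at the plate median or of vehicle wells; lower values mean less growth of the strain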
Conditions: growth OD
[1] = S. cerevisiae deletion strains, locus YAL013W, strain DEP1, active compounds read low
[2] = S. cerevisiae deletion strains, locus YAL040C, strain CLN3, active compounds read low
[3] = S. cerevisiae deletion strains, locus YER002W, strain NOP16, active compounds read low
[4] = S. cerevisiae deletion strains, locus YGR078C, strain PAC10, active compounds read low
[5] = S. cerevisiae deletion strains, locus YNL175C, strain NOP13, active compounds read low
[6] = S. cerevisiae deletion strains, locus YNL197C, strain WHI3, active compounds read low
[7] = S. cerevisiae deletion strains, locus YNL224C, strain SQS1, active compounds read low
[8] = S. cerevisiae deletion strains, locus YNL322C, strain KRE1, active compounds read low
[9] = S. cerevisiae deletion strains, locus YOR083W, strain WHI5 (second series), active compounds read low
[10] = S. cerevisiae deletion strains, locus YCL061C, strain MRC1, active compounds read low
[11] = S. cerevisiae deletion strains, locus YHR030C, strain SLT2, active compounds read low
[12] = S. cerevisiae deletion strains, locus YMR263W, strain SAP30, active compounds read low
[13] = S. cerevisiae deletion strains, locus YNL153C, strain GIM3, active compounds read low

Measured: normalized growth

O=C1NC(=O)C(c2ccccc2)(c2ccccc2)N1
inactive: [1] 1.01 | [2] 1.1 | S. cerevisiae deletion strains, locus YCL061C, strain MRC1 (second series), active compounds read low 1 | S. cerevisiae deletion strains, locus YDR363W, strain ESC2, active compounds read low 1.02 | [3] 0.991 | [4] 1.02 | S. cerevisiae deletion strains, locus YNL128W, strain TEP1, active compounds read low 1 | [5] 0.993 | [6] 1.01 | [7] 0.975 | [8] 1.03 | [9] 1.03

O=C1c2ccccc2C(=O)C1(c1ccccc1)[N+](=O)[O-]
inactive: S. cerevisiae deletion strains, locus YEL061C, strain CIN8, active compounds read low 0.943 | S. cerevisiae deletion strains, locus YLR058C, strain SHM2 (second series), active compounds read low 1.03 | S. cerevisiae deletion strains, locus YLR085C, strain ARP6, active compounds read low 0.975 | S. cerevisiae deletion strains, locus YML094W, strain GIM5, active compounds read low 0.946 | S. cerevisiae deletion strains, locus YMR307W, strain GAS1, active compounds read low 0.919 | S. cerevisiae deletion strains, locus YNL298W, strain CLA4 (second series), active compounds read low 0.956 | [8] 1.01 | S. cerevisiae deletion strains, locus YOL006C, strain TOP1, active compounds read low 0.893 | S. cerevisiae deletion strains, locus YPR135W, strain CTF4, active compounds read low 0.798 | S. cerevisiae strains, strain wild type, active compounds read low 0.985
active: [1] 0.848 | S. cerevisiae deletion strains, locus YBR229C, strain ROT2, active compounds read low 0.78 | [10] 0.818 | S. cerevisiae deletion strains, locus YDL101C, strain DUN1, active compounds read low 0.776 | S. cerevisiae deletion strains, locus YDL134C, strain PPH21, active compounds read low 0.897 | [4] 0.664 | [11] 0.587 | S. cerevisiae deletion strains, locus YHR087W, strain rtc3, active compounds read low 0.811 | S. cerevisiae deletion strains, locus YJR043C, strain POL32, active compounds read low 0.861 | S. cerevisiae deletion strains, locus YJR075W, strain HOC1, active compounds read low 0.747 | S. cerevisiae deletion strains, locus YLR039C, strain RIC1, active compounds read low 0.734 | S. cerevisiae deletion strains, locus YLR262C, strain YPT6, active compounds read low 0.8 | S. cerevisiae deletion strains, locus YMR219W, strain ESC1, active compounds read low 0.832 | [12] 0.813 | [13] 0.803 | S. cerevisiae deletion strains, locus YNR030W, strain Alg12, active compounds read low 0.0637 | S. cerevisiae deletion strains, locus YPL055C, strain LGE1, active compounds read low 0.799 | S. cerevisiae deletion strains, locus YPL241C, strain CIN2, active compounds read low 0.0628

CN(C)CCCC1(c2ccc(F)cc2)OCc2cc(C#N)ccc21 (centres undefined)
inactive: S. cerevisiae deletion strains, locus YAL021C, strain ccr4, active compounds read low 0.999 | S. cerevisiae deletion strains, locus YAL026C, strain drs2, active compounds read low 0.995 | S. cerevisiae deletion strains, locus YAL030W, strain snc1, active compounds read low 0.987 | [2] 0.984 | S. cerevisiae deletion strains, locus YBL061C, strain skt5, active compounds read low 0.991 | S. cerevisiae deletion strains, locus YBR009C, strain hhf1, active compounds read low 0.979 | S. cerevisiae deletion strains, locus YBR023C, strain chs3, active compounds read low 0.987 | S. cerevisiae deletion strains, locus YBR171W, strain sec66, active compounds read low 0.983 | S. cerevisiae deletion strains, locus YBR231C, strain swc5, active compounds read low 0.981 | S. cerevisiae deletion strains, locus YBR279W, strain paf1, active compounds read low 0.979 | S. cerevisiae deletion strains, locus YCL011C, strain gbp2, active compounds read low 0.99 | S. cerevisiae deletion strains, locus YCL016C, strain dcc1, active compounds read low 0.997 | [10] 0.987 | S. cerevisiae deletion strains, locus YCL069W, strain vba3, active compounds read low 0.992 | S. cerevisiae deletion strains, locus YCR088W, strain abp1, active compounds read low 0.983 | S. cerevisiae deletion strains, locus YDL005C, strain med2, active compounds read low 0.985 | S. cerevisiae deletion strains, locus YDL040C, strain nat1, active compounds read low 0.985 | S. cerevisiae deletion strains, locus YDR001C, strain nth1, active compounds read low 0.981 | S. cerevisiae deletion strains, locus YDR069C, strain doa4, active compounds read low 0.983 | S. cerevisiae deletion strains, locus YDR137W, strain rgp1, active compounds read low 0.991 | S. cerevisiae deletion strains, locus YDR159W, strain sac3, active compounds read low 0.985 | S. cerevisiae deletion strains, locus YDR195W, strain ref2 0.946 | S. cerevisiae deletion strains, locus YDR297W, strain sur2, active compounds read low 0.993 | S. cerevisiae deletion strains, locus YDR334W, strain swr1, active compounds read low 0.983 | S. cerevisiae deletion strains, locus YDR335W, strain msn5, active compounds read low 0.991 | S. cerevisiae deletion strains, locus YDR392W, strain spt3, active compounds read low 0.894 | S. cerevisiae deletion strains, locus YEL003W, strain gim4, active compounds read low 0.987 | S. cerevisiae deletion strains, locus YEL037C, strain rad23, active compounds read low 1 | S. cerevisiae deletion strains, locus YEL061C, strain CIN8 (second series), active compounds read low 0.986 | [3] 0.994 | S. cerevisiae deletion strains, locus YER015W, strain faa2, active compounds read low 0.985 | S. cerevisiae deletion strains, locus YER016W, strain bim1, active compounds read low 0.985 | S. cerevisiae deletion strains, locus YER111C, strain swi4, active compounds read low 0.983 | S. cerevisiae deletion strains, locus YER155C, strain BEM2 (second series), active compounds read low 0.944 | S. cerevisiae deletion strains, locus YFR010W, strain ubp6, active compounds read low 0.976 | S. cerevisiae deletion strains, locus YGL167C, strain pmr1, active compounds read low 0.99 | S. cerevisiae deletion strains, locus YGL173C, strain kem1, active compounds read low 0.989 | S. cerevisiae deletion strains, locus YGL227W, strain vid30, active compounds read low 0.989 | S. cerevisiae deletion strains, locus YGL240W, strain doc1, active compounds read low 0.97 | S. cerevisiae deletion strains, locus YGL253W, strain hxk2, active compounds read low 0.993 | S. cerevisiae deletion strains, locus YGR229C, strain SMI1, active compounds read low 1.01 | S. cerevisiae deletion strains, locus YHR013C, strain ard1, active compounds read low 0.975 | S. cerevisiae deletion strains, locus YHR027C, strain rpn1, active compounds read low 0.985 | [11] 1.02 | S. cerevisiae deletion strains, locus YHR079C, strain IRE1, active compounds read low 1.03 | S. cerevisiae deletion strains, locus YHR142W, strain chs7, active compounds read low 1 | S. cerevisiae deletion strains, locus YJL092W, strain hpr5, active compounds read low 0.995 | S. cerevisiae deletion strains, locus YJL095W, strain BCK1 (second series), active compounds read low 0.989 | S. cerevisiae deletion strains, locus YJL095W, strain BCK1, active compounds read low 1.03 | S. cerevisiae deletion strains, locus YJL115W, strain asf1, active compounds read low 0.985 | S. cerevisiae deletion strains, locus YJL129C, strain trk1, active compounds read low 1 | S. cerevisiae deletion strains, locus YJL154C, strain vps35, active compounds read low 0.989 | S. cerevisiae deletion strains, locus YJL164C, strain tpk1, active compounds read low 0.987 | S. cerevisiae deletion strains, locus YJL166W, strain qcr8, active compounds read low 1 | S. cerevisiae deletion strains, locus YJL187C, strain SWE1, active compounds read low 0.987 | S. cerevisiae deletion strains, locus YJR066W, strain TOR1, active compounds read low 0.998 | S. cerevisiae deletion strains, locus YKL160W, strain elf1, active compounds read low 1 | S. cerevisiae deletion strains, locus YKR026C, strain gcn3, active compounds read low 0.96 | S. cerevisiae deletion strains, locus YKR091W, strain srl3, active compounds read low 0.991 | S. cerevisiae deletion strains, locus YLL001W, strain dnm1, active compounds read low 0.994 | S. cerevisiae deletion strains, locus YLL026W, active compounds read low 0.986 | S. cerevisiae deletion strains, locus YLL041C, strain sdh2, active compounds read low 0.992 | S. cerevisiae deletion strains, locus YLR027C, strain aat2, active compounds read low 0.98 | S. cerevisiae deletion strains, locus YLR113W, strain HOG1, active compounds read low 1.01 | S. cerevisiae deletion strains, locus YLR221C, strain rsa3, active compounds read low 1 | S. cerevisiae deletion strains, locus YLR258W, strain gsy2, active compounds read low 0.98 | S. cerevisiae deletion strains, locus YLR262C, strain YPT6 (second series), active compounds read low 1.05 | S. cerevisiae deletion strains, locus YLR320W, strain mms22, active compounds read low 0.993 | S. cerevisiae deletion strains, locus YLR342W, strain FKS1, active compounds read low 0.999 | S. cerevisiae deletion strains, locus YLR357W, strain rsc2, active compounds read low 0.952 | S. cerevisiae deletion strains, locus YLR370C, strain arc18, active compounds read low 0.989 | S. cerevisiae deletion strains, locus YLR384C, strain iki3, active compounds read low 0.98 | S. cerevisiae deletion strains, locus YML120C, strain ndi1, active compounds read low 0.978 | S. cerevisiae deletion strains, locus YMR058W, strain fet3, active compounds read low 0.993 | S. cerevisiae deletion strains, locus YMR125W, strain sto1, active compounds read low 0.951 | S. cerevisiae deletion strains, locus YMR129W, active compounds read low 0.999 | S. cerevisiae deletion strains, locus YMR205C, strain PFK2, active compounds read low 0.946 | S. cerevisiae deletion strains, locus YMR231W, strain pep5, active compounds read low 0.984 | [12] 0.962 | S. cerevisiae deletion strains, locus YNL071W, strain lat1, active compounds read low 0.99 | [13] 0.997 | [5] 1 | S. cerevisiae deletion strains, locus YNL183C, strain NPR1, active compounds read low 1 | [6] 1 | S. cerevisiae deletion strains, locus YNL209W, strain ssb2, active compounds read low 0.992 | [7] 1.02 | S. cerevisiae deletion strains, locus YNL248C, strain rpa49, active compounds read low 0.99 | S. cerevisiae deletion strains, locus YNL322C, strain KRE1 (second series), active compounds read low 0.986 | S. cerevisiae deletion strains, locus YNR049C, strain mso1, active compounds read low 0.982 | S. cerevisiae deletion strains, locus YOR001W, strain rrp6, active compounds read low 0.987 | S. cerevisiae deletion strains, locus YOR070C, strain gyp1, active compounds read low 0.985 | S. cerevisiae deletion strains, locus YOR080W, strain dia2, active compounds read low 0.99 | [9] 1.01 | S. cerevisiae deletion strains, locus YOR083W, strain WHI5, active compounds read low 0.999 | S. cerevisiae deletion strains, locus YOR106W, strain vam3, active compounds read low 1.01 | S. cerevisiae deletion strains, locus YOR231W, strain MKK1, active compounds read low 1.03 | S. cerevisiae deletion strains, locus YOR265W, strain rbl2, active compounds read low 0.987 | S. cerevisiae deletion strains, locus YOR270C, strain vph1, active compounds read low 0.996 | S. cerevisiae deletion strains, locus YOR290C, strain snf2, active compounds read low 0.985 | S. cerevisiae deletion strains, locus YPL051W, strain arl3, active compounds read low 0.997 | S. cerevisiae deletion strains, locus YPL078C, strain atp4, active compounds read low 1 | S. cerevisiae deletion strains, locus YPL106C, strain sse1, active compounds read low 0.959 | S. cerevisiae deletion strains, locus YPL240C, strain hsp82, active compounds read low 1 | S. cerevisiae deletion strains, locus YPL256C, strain CLN2, active compounds read low 1.04
